Sampled rows, rich in hits. Any-hit rate of the full collection: about 19%.
DT40 TDP1 no CPT = qHTS for Inhibitors of human tyrosyl-DNA phosphodiesterase 1 (TDP1): qHTS in cells in absence of CPT. DT40 Tdp1-/- hTDP1 cells, no CPT, ATP luminescence, 48 h. Potency, µM (top dose mostly 46.2 µM), for the others: top-dose activity change, negative = growth inhibition, actives largely listed as inhibitors. 420,000 tested, 15% active; also: potency is read from the fitted curve at half-maximal effect; nearly all actives have a fitted effect of over 55% in size
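Growth kinetics read by CellTiter-Glo luminescence after ≥48 hr at 37 °C. Cells: DT40 Tdp1-/- stably carrying human TDP1, 400 per well, compound exposure in the absence of CPT (DMSO vehicle).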
TDP1 cell CPT = qHTS for Inhibitors of human tyrosyl-DNA phosphodiesterase 1 (TDP1): qHTS in cells in presence of CPT. chicken DT40 Tdp1-/-;hTDP1 cells + 20 nM CPT, ATP luminescence, 48 h. Potency, µM (doses to about 46.2 µM), for inactives: at the highest dose activity change, negative = growth inhibition, usual class: inhibitors. 420,000 tested, 12% active. AID 686979, 2013; also: potency is read from the fitted curve at half-maximal effect; nearly all actives have a fitted effect of over 55% in size
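Chicken DT40 Tdp1-/- cells stably complemented with human TDP1 were seeded at 400 cells/well in medium containing 20 nM camptothecin, exposed to pin-transferred compounds, and grown at 37 °C for at least 48 hr. Viability was read as ATP luminescence.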
IL1B secr inh = qHTS for Inhibitors of Inflammasome Signaling: IL-1-beta AlphaLISA Primary Screen; THP-1 LPS/ATP IL-1B secretion, AlphaLISA, 16 h; stronger effect = lower value; activity change, % at 57.5 µM; 360,000 tested, 4.7% active; AID 743279, 2014; in the data active = activity change below about -50%; inconclusive = mostly about -30% to -49%
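Secreted IL-1B measured by AlphaLISA bead assay after 16 h compound exposure of THP-1 cells; compounds (final up to 57.5 uM) added 1 h before LPS (250 ng/mL) and ATP (1.25 mM) stimulation; lower signal means less secretion.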
HT1080NT lethal = qHTS for induction of synthetic lethality in tumor cells producing 2HG: qHTS for the HT-1080-NT fibrosarcoma cell line. HT-1080-NT fibrosarcoma viability, CellTiter-Glo ATP luminescence, 48 h. 360,000 tested, 1.6% active. Potency, µM (doses to about 46.1 µM), inactives show top-dose activity, negative = less viability, actives largely listed as cytotoxic. AID 686970, 2013;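 also: NT is the 2HG producing partner of a matched IDH1 knockdown line; potency is read from the fitted curve at half-maximal effect; 0% = DMSO-treated cells and -100% = media-only wells without cells; nearly all actives have a fitted effect of over 55% in size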
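Compounds were tested in concentration-response format on HT-1080-NT cells for 48 hours at 37 degrees C. Cell viability came from CellTiter-Glo luminescence; curves were classified by r2, response magnitude and activity.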
HT1080 IDH1KD tx = qHTS for induction of synthetic lethality in tumor cells producing 2HG: qHTS for the HT-1080-IDH1KD cell line | Potency, µM (doses to about 46.1 µM), for the others: top-dose activity, negative = toxicity, most hits filed as cytotoxic | HT-1080 IDH1 knockdown viability, ATP luminescence, 48 h | AID 686971, 2013 | 360,000 tested, 2% active;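 also: potency is read from the fitted curve at half-maximal effect; 0% = DMSO wells and -100% = cell-free medium wells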
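% activity derives from luminescence (CellTiter-Glo), normalised to DMSO and no-cell wells. HT-1080-IDH1KD cells, 750/well, had 48 h compound exposure at 37 °C.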
Numbers without * were called inactive; ? = inconclusive; . = not tested or not shown; [ ] = dose if it differs, or a comment. Unless noted, calls follow the shape of the dose curve; as a rule, active = well fitted curve in the direction sought with a large enough effect; inconclusive = small, poorly fitted or top-dose-only effect, or another doubt; inactive = no such curve, though single readings can be large; an effect the other way counts as inactive or inconclusive. Unless noted, % is scaled to controls: 0 for no effect and ±100 for the full control effect.

SMILES	DT40 TDP1 no CPT	TDP1 cell CPT	IL1B secr inh	HT1080NT lethal	HT1080 IDH1KD tx
O=C(c1cnccn1)N1CCC2(CC1)CN(c1ccccc1)C2	-9.3%	0.2%	.	.	.
CCOC(=O)C1(C)CCCN(C(=O)c2cccc(OC(F)(F)F)c2)C1 (stereo not drawn)	?	?	-6.4	-3.1%	0.5%
Cc1ccc(C)c(N2CCN(Cc3csc(C)c3C)CC2)c1	14.6µM*	?	.	.	.
CCOC(=O)c1c(C)[nH]c(C(=O)CN(C)CC(=O)Nc2ccccc2C(F)(F)F)c1C	?	-26.3%	16.4	-2.3%	2.9%
CCC(C)NC(=O)c1ccc2c(Cl)c3c(nc2c1)CCC3 (stereo not drawn)	-18.0%	-16.5%	?	14.7%	12.7%
CC1(c2ccccc2)NC(=O)N(N)C1=O (stereo not drawn)	-4.1%	8.1%	5.7	-1.5%	?
COc1ccc(C(=O)Nc2nc3c(s2)Cc2cc(OC)ccc2-3)cc1	?	?	-53.0*	-12.0%	-0.1%
O=C(O)c1cc(Br)ccc1NS(=O)(=O)c1cccc2nsnc12	-1.1%	-27.3%	10.8	-9.1%	-1.4%
CC(=O)Oc1ccc(C(=O)Nc2cccnc2)cc1	?	?	5.5	-11.9%	-20.3%
COc1ccc([N+](=O)[O-])c(C=CC(=O)c2ccccn2)c1	2.31µM*	5.17µM*	-104.9*	?	?
CC(C)c1ccc(NC(=O)C2CCCN(S(=O)(=O)c3ccc4[nH]c(=O)ccc4c3)C2)cc1 (stereo not drawn)	-23.9%	11.6µM*	.	.	.
CC1CCN(CCOCCOc2ccc(Br)cc2Cl)CC1	20.6µM*	18.4µM*	?	-24.1%	-29.2%
COc1ccc(CCNC(=O)CN2C(=O)NC(C)(c3ccc([N+](=O)[O-])cc3)C2=O)cc1 (stereo not drawn)	-10.5%	1.4%	28.2	-5.3%	-6.0%
Cc1ccc(C2CC2c2n[nH]c(=S)n2-c2ccc(Cl)cc2)cc1 (stereo not drawn)	?	?	22.5	-21.2%	?
Cc1ccc(NC(=S)N/N=C2/CCCCc3ccccc32)cc1	?	?	0.0	-21.3%	-28.6%
CC1=C(C(=O)N(C(C)C)C(C)C)CC(CC(=O)NC(c2ccccc2)c2ccccc2)C(=O)N1CCC1=CCCCC1 (stereo not drawn)	18.4µM*	25.9µM*	?	?	?
c1ccc(C2=NNC(=NC3CC3)SC2)cc1	18.4µM*	?	-12.6	?	17.8µM*
Cc1onc(-c2ccccc2Cl)c1C(=O)NCCn1c(C)cc2ccccc21	29.1µM*	?	-9.8	0.0%	-2.4%
CCOc1cc(/C=C2\SC(=Nc3ccc(CC)cc3)NC2=O)ccc1OCC(=O)O	-7.7%	-2.7%	17.7	14.1%	11.4%
CCOC(=O)c1oc2cccc(O)c2c1CN1CCOCC1	-27.9%	-23.3%	24.2	-13.1%	-2.3%
Cc1coc2c(C)c3oc(=O)c(CCC(=O)N4CCCCC4)c(C)c3cc12	16.4µM*	13µM*	.	.	.
CCCN(C1CCS(=O)(=O)C1)S(=O)(=O)c1cc(OC)ccc1OC (stereo not drawn)	18.5%	2.1%	0.4	-3.8%[9.24 µM]	-3.0%
O=C(N/N=C/c1cc([N+](=O)[O-])ccc1O)c1ccc2c(c1)OCCO2	1.46µM*	2.06µM*	17.8	-26.1%	?
CC1(C)[C@H]2CC[C@]1(C)[C@H](O)C2	-8.1%	9.9%	.	.	.
O=C(Nc1cccc(-c2csc(Nc3ccc(Cl)cc3)n2)c1)c1ccccc1	16.4µM*	8.2µM*	-58.7*	?	?
SMILES	DT40 TDP1 no CPT	TDP1 cell CPT	IL1B secr inh	HT1080NT lethal	HT1080 IDH1KD tx
COc1ccc(/C=C/C(=O)Nc2cccc(S(=O)(=O)NC3=NCCCCC3)c2)cc1	23.1µM*	?	0.0	-0.6%	-1.1%
CCn1nc(C)c(C2C(C#N)=C(N)OC3=C2C(=O)CC(C)(C)C3)c1C (stereo not drawn)	-5.5%	-3.9%	24.1	-1.6%	0.8%
CC(=O)Nc1ccccc1NC(=O)c1ccc(C)c(C)c1	12.0%	-7.2%	-2.3	2.1%	10.5%
C=CC(=O)N(CCC)C(c1ccccc1)c1ccccc1OC (stereo not drawn)	14.6µM*	16.4µM*	-27.0	-2.7%	-2.9%
Cc1ccc(S(=O)(=O)Oc2ccccc2/C=N/NC(=O)c2nn(C)cc2[N+](=O)[O-])cc1	16.4µM*	?	?	2.2%	4.3%
CCO/N=C(\C)c1c(O)c(CC)c(-c2ccccc2)n(-c2ccccc2)c1=O	1.3%	-13.0%	11.3	2.5%	7.9%
CN(Cc1ccccc1)C(=O)C(=O)c1c[nH]c2ccccc12	?	-16.6%	-10.5	7.1%	5.5%
CCCn1c(=O)c(C(=O)NNS(=O)(=O)c2ccc(Cl)cc2)c(O)c2ccccc21	-0.9%	-16.3%	?	1.7%	0.9%
Cc1nnc(N2CCN(C(=O)Nc3cc(F)ccc3F)CC2)c2nn(-c3ccc(Cl)cc3)c(C)c12	20.6µM*	20.6µM*	.	.	.
C=CCC1C=C(C)CC(CC=C)N1 (stereo not drawn)	-6.8%	1.7%	16.2	-0.8%	-0.4%
COc1ccc(/C(C)=N/NC(=O)c2ccc(CSc3cccc4cccnc34)cc2)cc1OC	15.8µM*	?	-16.1	0.4%	-30.0%
CCOC(=O)/C(=C\c1ccccc1)C(=O)c1cc(C(C)=O)c(Nc2ccccc2)s1	9.2µM*	8.2µM*	-101.4*	-10.4%	6.31µM*
COc1ccc(S(=O)(=O)N2CCCC2CNC(=O)C(=O)Nc2cccc(F)c2)cc1 (stereo not drawn)	?	-13.2%	0.0	-0.3%	-9.2%
Cc1ccc(OCCN2C(=O)OC(C)(C)C2(C)O)cc1 (stereo not drawn)	-10.0%	8.1%	0.0	0.0%	1.1%
Cc1ccc(-n2c(C)c([N+](=O)[O-])c3ccc(O)c(CN(C)C)c32)cc1	?	?	?	-10.5%	-7.6%
CC(=O)N1CCN(C(=O)COc2ccc3oc4c(c3c2)CCCC4)CC1	-29.0%	-16.2%	-0.6	8.2%	10.9%

Screening results (PubChem BioAssay)
